Broadly, the Inhibition is the relative decrease from the control value, in per cent. The low end stands for little suppression, the high end for strong suppression.

Each structure is given as a SMILES string.

The values below come from ChEMBL document CHEMBL1157539, “Thousands of chemical starting points for antimalarial lead identification” (Nature, 2010).

The subject of the assay is HepG2. The assay can be described thus: GSK_TCMDC: Percent inhibition of human HepG2 cell line. Test compounds present at 10uM. The format is functional.
In turn, `CC12CN3CC(C)(CN(C1)C3c1cc(Br)ccc1O)C2O` (stereo not given) had an Inhibition of 5%. With `COc1ccc(-n2ccnc2SCC(=O)Nc2cc(C(F)(F)F)ccc2Cl)c(OC)c1`, the Inhibition is 0%. In turn, `O=C(NCc1ccc(Cl)c(Cl)c1)c1ccc(C2CCCN(Cc3ccc4[nH]cnc4c3)C2)cc1` (stereo not given) gave an Inhibition of 9%. As to `CCOc1cc(CC)ccc1C1CCN(CCN2CCC(NC(=O)c3ccc(-c4ccc(C#N)cc4)cc3)CC2)CC1`, the Inhibition is recorded as 32%. Molecule `Br.COc1ccc(CCON2C(=N)N=C(N)NC2(C)C)cc1OC` registered an Inhibition of 64%. In turn, `CCc1cc(NC2CCN(C)CC2)nc(Nc2cccc(OC)c2)n1` had an Inhibition of 22%. For the molecule `O=C(NCC1CC1)C1CCN(C(c2ccc(Cl)cc2)c2ccc(Cl)cc2)CC1`, the Inhibition is 3%. The molecule `O=C(NCCN1CCCC1)N1CCCN(c2ncnc3cc(-c4ccc(F)cc4)sc23)CC1.O=C(O)C(F)(F)F` returned an Inhibition of 5%. For `CCC(C)NS(=O)(=O)c1ccc2nc(Nc3ccc(C)cc3)n([C@H](C)C(C)(C)C)c2c1` (stereo not given in full), the Inhibition amounted to 2%. In turn, `CCCNC(=O)C1Cc2cc(OC)c(OC)cc2C2(N1)C(=O)N(Cc1cccc(OC)c1)c1ccccc12` (stereo not given) came in with an Inhibition of 11%. Molecule `O=[N+]([O-])c1ccc2nc(Nc3ccc(Cl)c(Cl)c3)c(Nc3ccc(Cl)c(Cl)c3)nc2c1` displayed an Inhibition of 1%. With `COc1cc(NCC(O)CNc2cc(Cl)nc3ccccc23)nc2ccccc12` (stereo not given), the Inhibition is reported as 17%.

The molecule `CCc1cn2c3c(cc(C(=O)N[C@@H](Cc4ccccc4)[C@H](O)CNCc4ccccc4C)cc13)N(C)S(=O)(=O)CC2.O=CO` came in with an Inhibition of 3%. For `Cl.O=c1cc(NCCCNCc2cc3c(Cl)cc(Cl)cc3[nH]2)[nH]c2ccccc12` the value was 0%; for `COc1ccc(NC(=O)N2CCCN(CCCCCNC(=O)/C=C/c3ccc(C(F)(F)F)cc3)CC2)cc1Cl`, 21%; for `N#Cc1ccc(-c2ccc(C(=O)NCCCCN3CCC(c4cn(CCO)c5ccccc45)CC3)cc2)cc1`, 23%. With `Cc1ccc(C(=O)N2CCc3cc4nccc(N5CCN6CCC[C@H]6C5)c4cc32)cc1`, the Inhibition came to 5%. The same measure for `O=C(c1cc(-c2ccco2)n[nH]1)N1CCN(S(=O)(=O)c2ccc(Cl)cc2)CC1`: 0%; for `CN(C)CCCOc1ccc(CN2CC[C@H](NC(=O)c3ccc(Cl)c(Cl)c3)C2)cc1Cl.O=C(O)C(F)(F)F`: 65%.

`O=C(C=Cc1ccc(Cl)c(Cl)c1)NCCCCCN1CCC(CCNS(=O)(=O)c2ccc(Br)cc2)CC1` had an Inhibition of 58%. For `CO/C(=C\C=C\c1cc2cc(Cl)c(Cl)cc2[nH]1)C(=O)NCCCN1CCN(c2ccc(OC)cc2)CC1` the value was 40%. On to `O=C(NC1CCCC1)c1ccc(N2CCC(NCc3cc4cc(Cl)ccc4[nH]3)CC2)cc1`, for which the Inhibition came out at 21%. The molecule `Nc1ccc2[nH]cc(C3CCN(CCC4CCN(C(=O)/C=C/c5ccc(Cl)c(Cl)c5)CC4)CC3)c2n1` returned an Inhibition of 27%. `COc1ccc(N2CCN(CCCCNC(=O)c3ccc(/C=C/c4ccc(Cl)c(Cl)c4)cc3)CC2)c(OC)c1` registered an Inhibition of 51%.

In turn, `CCCCCCCCN1CCN(CCCCCCNc2c3ccccc3nc3ccccc23)CC1.Cl` came in with an Inhibition of 100%. The same measure for `C(=Cc1nc2ccccc2s1)c1ccc2c(c1)OCCO2.Cl`: 13%; for `O=C(O)c1ccc2c(c1)N(C(=O)CNCc1ccc(F)cc1)CC(=O)N2CCCc1ccccc1`: 1%. For `N#Cc1ccc(OCCN(Cc2ccccc2C(F)(F)F)c2ccc(C#N)c(C(F)(F)F)c2)cc1` the value was 69%; for `O=C(/C=C/c1ccc(Cl)cc1Cl)N1CCC(CCN2CCC(c3c[nH]c4ccccc34)CC2)CC1`, 94%; for `CCOc1cc(C(=O)NC2CCN(Cc3ccccc3)CC2)ccc1-c1nc2cc(Cl)c(F)cc2[nH]1`, 13%. Molecule `C=CCc1cc(SC)ccc1Oc1ccc(N)cc1.Cl` came in with an Inhibition of 12%. `CC(C)Cn1ncc2c3c(N)nc(N)nc3ccc21` had an Inhibition of 63%. `Cc1[nH]c(C)c(-c2ccc(OCCOc3ccc(C(F)(F)F)cn3)cc2)c(=O)c1Br`: the Inhibition was 25%. Molecule `CS(=O)(=O)CCNCc1cccc(-c2cc3c(Nc4ccc(OCc5cccc(F)c5)c(Cl)c4)ncnc3s2)c1.O=C(O)C(F)(F)F` came in with an Inhibition of 5%.

Regarding `CCOc1ccc(C(=O)Nc2cc(Br)c3c(c2)CNCC3)cc1Cl.Cl`, the Inhibition was 13%. The same measure for `Cc1[nH]c(C)c(-c2ccc(-c3ccc4c(c3)OCO4)nc2)c(=O)c1Br`: 0%. With `O=C(Cc1cccc(Cl)c1)N1CCc2cc3nccc(N4CCN5CCC[C@H]5C4)c3cc21`, the Inhibition is on record as 14%. The molecule `O=C(Nc1ccc(Cl)cc1Cl)NC1CCN(CCCCCNC(=O)C2CC2c2ccc(Cl)c(Cl)c2)CC1` (stereo not given) had an Inhibition of 67%. Consider `CC(C)(C)CCN1CCC(CNC(=O)c2cc(-c3cccc(C(F)(F)F)c3)cs2)C1.O=C(O)C(F)(F)F` (stereo not given), for which the Inhibition was 47%.

`Nc1nc(N)c2nc(C3CC=CCC3)c(N)nc2n1` (stereo not given) yielded an Inhibition of 67%.
